The values below come from PubChem BioAssay (NCATS).

Results filed as inconclusive are left out. Values without a mark were called inactive. Activity calls are given as the source filed them. Calls follow the shape of the dose curve; as a rule, active = well fitted inhibition curve with a large enough effect; inconclusive = small, poorly fitted or top-dose-only effect; inactive = flat fitted curve, though single readings scatter.

The subject of one assay is CRL-7250. Put plainly: Cytotoxic Profiling of Annotated Libraries Using Quantitative High-Throughput Screening (AID 1296008). Also: potency is read from the fitted curve at half-maximal effect. The note with it: Five cell lines viability, CellTiter-Glo ATP luminescence, 48-72 h; max response: hits give low values. An outline of the steps: (§1)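 Cytotoxicity was measured as CellTiter-Glo ATP luminescence, read after 10 min at room temperature. Compound treatment of the cells lasted 48 or 72 hr at 37 degrees Celsius in a qHTS format.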
In general terms: ATP-based viability assays read luminescence as a measure of living cells.

The next assay deals with HEK293. The description is as above. Conditions: Five cell lines viability, CellTiter-Glo ATP luminescence, 48-72 h; max response: hits give low values. An outline of the steps:
as §1

The subject of a further assay is KB-3-1. Described as above. Conditions: Five cell lines viability, CellTiter-Glo ATP luminescence, 48-72 h; max response: hits give low values. An outline of the steps:
as §1

For assay [1], the system named is HaCat. The description is as above. Conditions: Five cell lines viability, CellTiter-Glo ATP luminescence, 48-72 h; max response: hits give low values. A digest of the protocol:
as §1

For a further assay, the system named is NIH3T3. The assay is described as above. The note with it: Five cell lines viability, CellTiter-Glo ATP luminescence, 48-72 h; max response: hits give low values. A digest of the protocol: as §1
The test system of assay [2] is HACAT. Put plainly: qHTS assay to identify novel small-molecules to repurpose for Merkel cell carcinoma treatment (AID 1296009). Conditions: MCC and control cell lines, CellTiter-Glo viability, 72 h; series mostly up to 44.8 µM. An outline of the steps:
(§2)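 After compound transfer in DMSO, plates were kept 72 hr at 37 degree celsius. Luminescent ATP signal from CellTiter-Glo served as viability measure, normalized against DMSO and no-cell controls.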
Background: In qHTS, concentration-response curves come from the screen itself.

The next assay concerns HEK293T. The description is as above. Conditions: MCC and control cell lines, CellTiter-Glo viability, 72 h; at 44.8 µM (top of the series) unless noted. An outline of the steps: as §2
The subject of a further assay is MCC-13. The description is as above. Conditions: MCC and control cell lines, CellTiter-Glo viability, 72 h; series mostly up to 46 µM. An outline of the steps:
as §2

The test system of the next assay is MCC-26. Described as above. The note with it: MCC and control cell lines, CellTiter-Glo viability, 72 h; series mostly up to 46 µM. An outline of the steps: as §2
The next assay has as its system MKL-1. The description is as above. The note with it: MCC and control cell lines, CellTiter-Glo viability, 72 h; series mostly up to 46 µM. A digest of the protocol:
as §2
% is scaled to controls: 0 for no effect and ±100 for the full control effect.
Also: nearly all actives have a fitted effect of over 60% in size.

Take `Cc1c(NC(=O)c2cc(C(N)=O)nc3cc(F)ccc23)c(C(F)(F)F)nn1Cc1ccc(C#N)cc1`: the max response in the assay with CRL-7250 was -21.4%; in the assay on KB-3-1, 4.52%. For the same compound, the Potency with HEK293 is 0.0862 µM (active).

Regarding `CC1(C)CCCC2(C)C(C(=O)O)=CCC12` (centres undefined), the max response was -16.1% in the assay on CRL-7250, -1.36% in the assay with HEK293 and -0.0594% with KB-3-1.

Regarding `COc1ccc(-n2[nH]c(=O)c3[nH]c4cc(Cl)ccc4c(=O)c3c2=O)c(C)c1`, the max response in the assay with CRL-7250 was 1.23%; with NIH3T3, 4.85%. Further, the outcome in the assay on HEK293, with HaCat [1] and with HEK293T was inactive. Further, in the assay on HACAT [2], the Potency entry is “inactive”.

Consider `O=C(O)c1ccccc1NCCc1ccccc1`, for which the values for the max response in the assay with CRL-7250, in the assay with HEK293 and in the assay on NIH3T3 were 4.16%, 1.97% and 2.83%, respectively. Further, the compound was classed as inactive in the assay on HaCat [1], in the assay with MCC-13 and in the assay on MCC-26. Also, the Potency entry in the assay with HACAT [2] and in the assay with MKL-1 was “inactive” each time.

`O=C1NC(=O)C(c2cn3c4c(cccc24)CCC3)C1c1c[nH]c2ccccc12` (centres undefined): the values for the Potency in the assay with CRL-7250, in the assay on HEK293 and in the assay on KB-3-1 were 5.8 µM (active), 1.03 µM (active) and 1.3 µM (active), respectively.

`CNC(=O)c1ccccc1Nc1nc(Nc2ccc3c(c2OC)CCCC(N2CCN(CCO)CC2)C3)ncc1Cl` (centres undefined): the Potency is 7.31 µM (active) in the assay with CRL-7250, 5.17 µM (active) with HEK293, 10.3 µM (active) in the assay with KB-3-1 and 9.2 µM (active) in the assay with NIH3T3.

As for `CC(=O)N[C@@H](C(=O)O[C@H]1CCC(C)(C)[C@@H]2CCC3=C(COC3=O)[C@@]12C)C(C)C`, the max response was -2.03% in the assay with CRL-7250, 1.75% with HEK293 and -11.9% in the assay with KB-3-1. Moreover, in the assay with NIH3T3, the compound was classed as inactive.

Consider `C=CC1C(OC2OC(CO)C(O)C(O)C2O)OC=C(C(=O)OC)C1CC1CC(=O)CC(CCc2ccc(O)cc2)O1` (centres undefined), for which the max response with CRL-7250 was 3.27%; in the assay on HEK293, -3.27%; with KB-3-1, 0.837%; with NIH3T3, -7.36%.

On to `CCOCCn1nc(CC)c2nc(N3CCC(C(=O)O)CC3)nc(Nc3cc(C)ccn3)c21`, for which the max response in the assay on CRL-7250 is -0.41%; in the assay with HEK293, -20%; with KB-3-1 it was -10.2%; in the assay on NIH3T3 it was 3.17%.

On to `COc1cc(Br)c(Nc2nc(-c3c(C)nc4ncccn34)cs2)c(Br)c1`, for which the Potency in the assay with CRL-7250 was 4.61 µM (active); with HEK293 it was 5.8 µM (active); in the assay on KB-3-1 it was 2.31 µM (active); in the assay with NIH3T3, 1.46 µM (active).

Regarding `C[C@@H]1CN(Cc2ccccc2)C[C@H]1c1nc2c(cnn2C2CCOCC2)c(=O)[nH]1`, the max response with CRL-7250 was -0.22%; in the assay with HEK293, 2.89%; with KB-3-1 it was 2.05%; in the assay with NIH3T3, -13.9%.

Consider `CC1(C)CCC2(C(=O)OC3OC(CO)C(O)C(O)C3O)CCC3(C)C(=CCC4C5(C)CCC(O)C(C)(C(=O)O)C5CCC43C)C2C1O` (centres undefined), for which the max response is 3.57% with CRL-7250, 4.09% in the assay on HEK293, 1.65% with KB-3-1 and 0.934% with NIH3T3.

As for `COc1cc2c3c(cc4ccccc4c3c1O)NC2=O`, the max response was 4.86% in the assay on CRL-7250 and -10.3% with HEK293. In addition, the result in the assay with KB-3-1 and in the assay with NIH3T3 was inactive.

On to `O=C1OCc2cc3cccc(O[C@@H]4O[C@H](CO)[C@@H](O)[C@H](O)[C@H]4O)c3c(O)c21`, for which the values for the max response in the assay with CRL-7250, with HEK293 and in the assay on NIH3T3 were 3.34%, -24.4% and 0.153%, respectively. The outcome in the assay on KB-3-1 was inactive.

Regarding `C[C@@H]1O[C@@H](O[C@H]2[C@H](O[C@H]3CC[C@@]4(C)C(CC[C@]5(C)C4CC=C4[C@@H]6CC(C)(C)CC[C@]6(C(=O)O[C@@H]6OC[C@H](O)[C@H](O)[C@H]6O[C@@H]6O[C@@H](C)[C@H](O[C@@H]7O[C@H](CO)[C@@H](O)[C@H](O)[C@H]7O)[C@H](O)[C@H]6O)[C@H](O)C[C@]45C)C3(C)C)O[C@H](CO)[C@@H](O[C@@H]3OC[C@@H](O)[C@H](O)[C@H]3O)[C@@H]2O)[C@H](O)[C@H](O)[C@H]1O` (some centres undefined), the compound was called inactive with CRL-7250 and with KB-3-1. The max response in the assay on HEK293 was 4.66%; in the assay on NIH3T3 it was -3.79%.

In the case of `COC(=O)CCc1cc2ccoc2c(OC)c1O[C@@H]1O[C@H](CO)[C@@H](O)[C@H](O)[C@H]1O`, the values for the max response with CRL-7250, in the assay with HEK293 and in the assay on NIH3T3 were -7.38%, -10.4% and 0.737%, respectively. The outcome in the assay with KB-3-1 was inactive.

Regarding `CC(=O)NCC(=O)N1C2CCC1c1cc(Nc3ncc(C(F)(F)F)c(NC4CCC4)n3)ccc12` (centres undefined), the Potency in the assay on CRL-7250 is 1.64 µM (active); in the assay with HEK293, 2.59 µM (active); in the assay on KB-3-1 it was 1.03 µM (active); in the assay with NIH3T3, 1.3 µM (active).

Regarding `CN1CCN(Cc2ccc(-c3cnc4[nH]cc(-c5ccc6[nH]ccc6c5)c4c3)cc2)CC1`, the Potency with CRL-7250 was 10.3 µM (active); in the assay on HEK293 it was 6.51 µM (active); in the assay on KB-3-1 it was 9.2 µM (active); in the assay with NIH3T3, 14.6 µM (active).

Consider `CC(C)=CCC[C@](C)(O[C@@H]1O[C@H](CO)[C@@H](O)[C@H](O)[C@H]1O)[C@H]1CC[C@]2(C)[C@@H]1[C@H](O)CC1[C@@]3(C)CC[C@H](O)C(C)(C)C3[C@@H](O[C@@H]3O[C@H](CO)[C@@H](O)[C@H](O)[C@H]3O[C@@H]3OC[C@@H](O)[C@H](O)[C@H]3O)C[C@]12C` (some centres undefined), for which the max response was -28% in the assay on CRL-7250, -0.716% in the assay with HEK293, -9.18% with KB-3-1 and -2.19% in the assay on NIH3T3.
